Screens (PubChem)
DT40 TDP1 no CPT – qHTS for Inhibitors of human tyrosyl-DNA phosphodiesterase 1 (TDP1): qHTS in cells in absence of CPT. DT40 Tdp1-/- hTDP1 cells, no CPT, ATP luminescence, 48 h. Potency, µM (highest dose often 46.2 µM), without a hit: top-dose activity change, negative = growth inhibition, actives largely listed as inhibitors. 420,000 tested, 15% active. AID 686978, 2013; note: potency is the fitted concentration of half-maximal effect; nearly all actives have a fitted effect of over 55% in size
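Growth of hTDP1-complemented DT40 Tdp1-knockout cells is measured by ATP luminescence after at least 48 hr compound exposure at 37 °C, with DMSO substituting for the 20 nM CPT used in the parallel screen.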
HT1080NT lethal – qHTS for induction of synthetic lethality in tumor cells producing 2HG: qHTS for the HT-1080-NT fibrosarcoma cell line | Potency, µM (doses to about 46.1 µM), for the others: top-dose activity, negative = less viability, actives largely listed as cytotoxic | AID 686970, 2013 | 360,000 tested, 1.6% active | HT-1080-NT fibrosarcoma viability, CellTiter-Glo ATP luminescence, 48 h;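 note: NT is the 2HG producing partner of a matched IDH1 knockdown line; potency is the fitted concentration of half-maximal effect; 0% = DMSO-treated cells and -100% = media-only wells without cells; nearly all actives have a fitted effect of over 55% in size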
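A 48-hour cytotoxicity screen used HT-1080-NT cells plated 2 hours before compound delivery. ATP-based CellTiter-Glo luminescence measured viability, normalized to DMSO and no-cell controls.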
HT1080 IDH1KD tx – qHTS for induction of synthetic lethality in tumor cells producing 2HG: qHTS for the HT-1080-IDH1KD cell line. 360,000 tested, 2% active. HT-1080 IDH1 knockdown viability, ATP luminescence, 48 h. Potency, µM (highest dose often 46.1 µM), for the others: at the highest dose activity, negative = toxicity, usual class: cytotoxic;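 note: potency is the fitted concentration of half-maximal effect; 0% = DMSO wells and -100% = cell-free medium wells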
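Viability of IDH1-knockdown HT-1080 fibrosarcoma cells was assessed by CellTiter-Glo after 48 h at 37 °C with titrated compound; concentration-effect curves were classified by fit quality and response size.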
DT40 TDP1 CPT – qHTS for Inhibitors of human tyrosyl-DNA phosphodiesterase 1 (TDP1): qHTS in cells in presence of CPT; 420,000 tested, 12% active; chicken DT40 Tdp1-/-;hTDP1 cells + 20 nM CPT, ATP luminescence, 48 h; Potency, µM (doses to about 46.2 µM), without a hit: top-dose activity change, negative = growth inhibition, hits mostly inhibitors; AID 686979, 2013; note: potency is the fitted concentration of half-maximal effect; nearly all actives have a fitted effect of over 55% in size
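Cell growth measured by CellTiter-Glo luminescence after a minimum 48 h, 37 C compound exposure with 20 nM CPT in Tdp1-knockout DT40 cells stably expressing hTDP1, seeded 400/well; qHTS titration format.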
IL1B secr inh – qHTS for Inhibitors of Inflammasome Signaling: IL-1-beta AlphaLISA Primary Screen; THP-1 LPS/ATP IL-1B secretion, AlphaLISA, 16 h; active compounds read low; activity change, % at 57.5 µM; 360,000 tested, 4.7% active; AID 743279, 2014; in the data active = activity change below about -50%; inconclusive = mostly about -30% to -49%
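THP-1 cells pretreated 1 hr with compounds (up to 57.5 uM final), then stimulated with LPS (250 ng/mL final) plus ATP (1.25 mM final); secreted IL-1B measured by AlphaLISA after 16 hr, decreased signal indicating inhibition.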
* = called active by the depositor; i = inactive; ? = inconclusive; . = no result given; ! = not active in a repeat. A selection: hits, their analogues and other compounds. The true share with any hit is near 19%. Unless noted, calls come from the whole dose curve; as a rule, active = well fitted curve in the direction sought with a large enough effect; inconclusive = small, poorly fitted or top-dose-only effect, or another doubt; inactive = no such curve, though single readings can be large; an effect the other way counts as inactive or inconclusive. Unless noted, % is set by controls: 0 for no effect and ±100 for the full control effect.

SMILES | DT40 TDP1 no CPT | HT1080NT lethal | HT1080 IDH1KD tx | DT40 TDP1 CPT | IL1B secr inh
O=C1CC(/C=C/c2ccco2)=Nc2ccccc2N1 | ? | 1% | 0% | ? | 0
COc1ccccc1CNC(=O)Cc1c(C)c2cc3c(C)coc3c(C)c2oc1=O | 12µM* | . | . | 16µM* | .
NC(=O)Cc1ccc(C(=O)c2ccccc2)s1 | -31% | -2% | -2% | -17% | -16
O=C1/C(=C\c2ccco2)NC(=S)N1c1ccccc1 | 29µM* | -11% | -6% | -13% | -22
CC(C)NC(=O)N(C)C[C@@H]1OCc2cnnn2CCCC(=O)N([C@H](C)CO)C[C@H]1C | -4% | 5% | 0% | -4% | -12
CCc1nnc(SCC(=O)Nc2ccccc2Cl)nc1CC | ? | -1% | -7% | 16µM*! | -8
CC(=O)N1CCOc2ccc(S(=O)(=O)NC[C@H]3O[C@@H](n4ccc(N)nc4=O)[C@H](O)[C@@H]3O)cc21 | -4% | -3% | 0% | -1% | -10
Cc1ccc(Cn2c(C(=O)O)cc3sccc32)cc1 | -22% | -8% | 1% | -20% | 17
CCOc1ccc(CCNC(=O)c2ccc(Cn3c(=O)c4cccn4c4cccnc43)cc2)cc1 | 21µM* | . | . | 13µM* | .
CCCC(=O)c1ccc(N2CCCCC2)c(F)c1 | 2% | 27% | 30% | 7% | -6
CC(=O)Cn1cnc2scc(-c3ccc(C)c(C)c3)c2c1=O | ? | 1% | ? | -16% | -11
Cc1ccccc1NC(=O)COc1ccc(S(=O)(=O)N2CCCC2)cc1C | 3% | 4% | -2% | 13% | i
CC(NC(=O)c1ccc(NC2=NC3CS(=O)(=O)CC3S2)cc1)c1ccccc1 (configuration not stated) | 2% | 0% | 11% | -11% | -9
Cc1ccc(Cl)cc1N1CCN(C(=O)COc2ccc3c(c2)CCC3)CC1 | 21µM* | ? | ? | -4% | -72*
CCC[N+](C)(C)c1ccc(/C=C/c2ccnc3ccccc23)cc1 | 0.18µM* | . | . | 0.025µM* | .
COc1cccc(NC(=O)CSc2nnc3scc(-c4ccc(Cl)cc4)n23)c1 | 18µM* | . | . | ? | .
O=C(C1CCN(Cc2nc(Cc3cccc(F)c3)no2)CC1)N1CCOCC1 | 15% | 23% | 24% | 20% | -3
O=C(NC(=S)Nc1ccccc1N1CCCCC1)c1ccco1 | ? | -2% | -8% | 15µM* | 14
CCOc1ccc(S(=O)(=O)N2CCCCC2)cc1NC(=O)CSCc1c(C)noc1C | ? | -1% | 5% | -29% | 5
O=C(NCc1ccccc1)c1onc(CSc2ccc(Cl)cc2)c1C(=O)NCc1ccccc1 | ? | 7% | 6% | ? | -27
COc1ccc(CC(=O)N2CCN(c3ccc(F)cc3)CC2)cc1 | ? | 22% | 29% | -29% | 19
Fc1ccccc1CSc1nnc(-c2cnccn2)n1Cc1ccco1 | -24% | 0% | 15% | -6% | ?
Cc1c(CNCc2cccs2)c(C(=O)O)c(C)n1Cc1ccccc1 | -25% | 7% | 6% | -23% | -1
COc1ccc(N2CC(C(=O)N3CCN(C(=O)c4ccco4)CC3)CC2=O)cc1 (configuration not stated) | -2% | 0% | 1% | 9% | 0
CCN1C(=O)[C@H]2[C@@H](c3ccc(-c4ccc(OC)cc4)c(OC)c3)N[C@@](Cc3ccccc3)(C(=O)OC)[C@H]2C1=O | ? | 10% | 2% | ? | -16
SMILES | DT40 TDP1 no CPT | HT1080NT lethal | HT1080 IDH1KD tx | DT40 TDP1 CPT | IL1B secr inh
CCn1nc(C)c(CCN(C)C(=O)Nc2cc(Cl)ccc2C)c1C | ? | . | . | -3% | .
Cc1ccc2c(CNCc3ccc(C)o3)c(C(=O)O)n(Cc3ccc(F)cc3)c2c1 | 16µM* | . | . | ? | .
CCOC(=O)C1=C(C)Nc2sc(C(=O)c3ccc(F)cc3)c(N)c2C1c1ccc(C(=O)OC)cc1 (configuration not stated) | 12µM* | -3% | -15% | 18µM* | -10
COc1ccc2c(c1)-c1c(ssc1=S)C(C)(C)N2C(=O)CSC1=NCCS1 | 23µM* | -4% | -22% | ? | -21
COc1ccc(OCC(O)Cn2c(=N)n(CCN3CCCCC3)c3ccccc32)cc1 (configuration not stated) | 18µM* | 18µM* | ? | 13µM* | -57*
O=C(NCc1cccnc1)Nc1cccc(Cl)c1Cl | -13% | -3% | 0% | 0% | -7
CCOc1ccc(-c2nc(SCC(=O)Nc3ccc4c(c3)OCO4)c(-c3ccc(F)cc3)[nH]2)cc1 | ? | . | . | -19% | .
COc1ccc(NC(=O)N2CCN(c3ccc([N+](=O)[O-])cc3)CC2)cc1 | 2.3µM* | 15% | 13% | 2.3µM* | 2
O=C(CCS(=O)(=O)c1nc(-c2cccs2)cc(C(F)(F)F)n1)Nc1ccc(Br)cc1 | 3.7µM* | . | . | 5.2µM* | .
O=C(COc1ccccc1C(=O)N/N=C\c1ccc(O)c(O)c1)N/N=C/c1ccc(O)c(O)c1 | ? | -2% | -24% | 16µM* | 6
CCSC(N)=Nc1ccc(C(F)(F)F)cc1 | ? | 22% | 18% | -6% | .
CCc1ccccc1N(C)C(=O)C1CCCN(c2ncnc3c2nc2n3CCCCC2)C1 (configuration not stated) | 4.1µM* | . | . | 18µM* | .
CN(C)S(=O)(=O)N(CC(=O)Nc1ccc(C(F)(F)F)cc1)c1ccccc1 | ? | . | . | -26% | .
Cc1c(-c2cccs2)[n+](=O)c2c(n1[O-])CCCC2 | -5% | 13% | 3% | 2% | 3
CCN(C(=O)COC(=O)C12CC3CC(CC(O)(C3)C1)C2)c1c(N)n(Cc2ccccc2)c(=O)[nH]c1=O | -8% | 8% | 0% | 20% | 0
C1CN(CC23CC4CC(CC(C4)C2)C3)CCO1 | 16µM* | 3% | -5% | -21% | -1
CCc1cccc(NC(=O)c2c(C)oc3ncnc(N4CCCCC4)c23)c1 | 9.2µM* | . | . | 13µM* | .
